Experimental data as given in the supplement of paper PMC13380429.

How the values were obtained:
[1] = tested on: Vero E6 infected with SARS-CoV-2; test: morphology score (similarity to uninfected cells); higher = more like uninfected cells; settings: 24 h
[2] = tested on: Vero E6 infected with SARS-CoV-2; test: SARS-CoV-2 infection rate relative to infected DMSO; higher = more infection, active = 60 or less; settings: 24 h

| Compound | morphology score [1] | SARS-CoV-2 infection rate [2] |
| --- | --- | --- |
| CCCN(CCC)[C@H]1CCc2cccc(O)c2C1 [8-hydroxy-DPAT] (10 µM) | 0.0607 | 98.5% (inactive) |
| CN/C(=N\CCSCc1nc[nH]c1C)NC#N [cimetidine] (10 µM) | 0.151 | 97.5% (inactive) |
| CNC(=O)[C@H]1O[C@@H](n2cnc3c(NCc4cccc(I)c4)ncnc32)[C@H](O)[C@@H]1O (10 µM) | 0.156 | 100% (inactive) |
| O=C(O)[C@H](Cc1c[nH]c2ccccc12)N1C(=O)c2ccccc2C1=O (10 µM) | -0.0791 | 115% (inactive) |
| OCCn1cc(-c2cnc3nnn(Cc4ccc5ncccc5c4)c3n2)cn1 (10 µM) | -0.0332 | 99% (inactive) |
| O=c1sn(-c2cccc3ccccc23)c(=O)n1Cc1ccccc1 [tideglusib] (10 µM) | 0.109 | 108% (inactive) |
| CN(C)[C@@H]1C(O)=C(C(N)=O)C(=O)[C@@]2(O)C(O)=C3C(=O)c4c(O)cccc4[C@@](C)(O)[C@H]3C[C@@H]12 [tetracycline] (10 µM) | 0.157 | 100% (inactive) |
| COc1ccc(CCN(C)CCCN2CCc3cc(OC)c(OC)cc3CC2=O)cc1OC [zatebradine] (10 µM) | -0.00282 | 112% (inactive) |
| Nc1ccc2cc3ccc(N)cc3nc2c1 [proflavine-hemisulfate] (0.833333 µM) | 0.26 | 80.5% (inactive) |
| Cc1c(F)cc(C(=O)NC2CC2)cc1-c1ccc(C(=O)NCC(C)(C)C)cn1 [losmapimod] (10 µM) | 0.0455 | 98.5% (inactive) |
| CN1CCN(c2cc(-c3ccccc3)nc(N)n2)CC1 (10 µM) | 0.206 | 94.5% (inactive) |
| CN1CCN(C(c2ccccc2)c2ccccc2)CC1 [cyclizine] (10 µM) | -0.126 | 108% (inactive) |
| NCC(O)c1ccc(O)cc1 (stereo unspecified) [octopamine] (10 µM) | -0.0363 | 114% (inactive) |
| O=C(O)[C@H](Cc1ccc(Nc2nccc3ccncc23)cc1)NC1=C(Br)C(=O)C12CCCCC2 (10 µM) | 0.0401 | 98% (inactive) |
| O=c1ccc2cc3ccoc3cc2o1 [psoralen] (10 µM) | -0.0337 | 108% (inactive) |
| CNS(=O)(=O)Nc1nccc(Cc2c(C)c3ccc(Oc4ncccn4)cc3oc2=O)c1F (0.833333 µM) | -0.0748 | 113% (inactive) |
| COc1cc(/C=C/C(=O)O)ccc1O [ferulic-acid] (10 µM) | -0.0443 | 110% (inactive) |
| CCCCCCc1ccc(O)cc1O.Nc1c2ccccc2nc2ccccc12 [acrisorcin] (0.833333 µM) | 0.293 | 97% (inactive) |
